Compound activity (PubChem)
Rows were chosen to be rich in hits. Some 11% of all compounds tested hit in one or more screens of this group.
Pf growth 48h = inhibits P. falciparum growth in the first generation, 48 h. P. falciparum luciferase growth in erythrocytes, 48 h. Potency, µM (doses to about 28.7 µM), without a hit: top-dose activity change, negative = inhibition, most hits filed as inhibitors. 310,000 tested, 5.9% active. AID 504832
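In quantitative HTS format, infected erythrocytes bearing luciferase-reporter parasites were treated for a single generation at 37 C. Luminescence after adding detection reagent served as the growth measure.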
AMA1-RON2 inh = inhibitors of Plasmodium falciparum AMA1-RON2 interaction; AlphaScreen AMA1-biotinylated RON2 peptide binding; Potency, µM (doses to about 58.2 µM), without a hit: at the highest dose activity change, negative = inhibition, actives largely listed as inhibitors; 360,000 tested, 0.2% active; AID 720542;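 note: 0% = vehicle wells and -100% = peptide control; nearly all actives have a fitted effect of over 45% in size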
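AMA1 (3D7) with his tag at 25 nM final met compounds first, then biotinylated RON2 peptide at 25 nM; detection used donor plus acceptor beads, 10 µg/mL apiece, read by AlphaScreen after 30 min at room temperature.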
Pf growth 96h = P. falciparum growth inhibition at 96 hour, primary screen for plastid delayed-death inhibitors | Potency, µM (highest dose often 28.7 µM), for the others: at the top dose activity change, negative = inhibition, hits mostly inhibitors | 320,000 tested, 6.9% active | P. falciparum luciferase reporter growth, 96 h
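Two-generation exposure (96 h) targets delayed-death phenotype. Reporter parasites carrying integrated firefly luciferase, in red cells at 2% hematocrit and 0.05% parasitemia final, kept at 37 C, 5% CO2; luminescence loss indicates inhibition.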
HCV inh = blocks hepatitis C virus; Huh7.5.1 HCVcc-Cre infection, luciferase reporter, 44 h; Potency, µM (doses to about 41.8 µM), inactives show at the top dose activity change, negative = inhibition, most hits filed as inhibitors; 340,000 tested, 3.4% active; AID 651820
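Cells seeded at 1,000/well and cultured 4 h, then compounds added followed by HCVcc-Cre virus (~0.5 moi). After 44 h further culture, luciferase substrate was added, plates held 15 min at room temperature, and luminescence read for 15 sec.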
Starred values were filed as active, the others as inactive; ? = inconclusive; / = no result shown; [ ] = remark or other dose. Calls come from the whole dose curve; as a rule, active = well fitted curve in the direction sought with a large enough effect; inconclusive = small, poorly fitted or top-dose-only effect, or another doubt; inactive = no such curve, though single readings can be large; an effect the other way counts as inactive or inconclusive. Unless noted, % is set by controls: 0 for no effect and ±100 for the full control effect; potency is the fitted concentration of half-maximal effect.

SMILES	Pf growth 48h	AMA1-RON2 inh	Pf growth 96h	HCV inh
COc1ccc(-c2cn3c(C)c(C(=O)Nc4cccc(NC(C)=O)c4)sc3n2)cc1	?	0%	?	4%
CN(C)CCC#CC(O)(c1ccccc1)c1ccccc1	12µM*	2%	?	15%
CC(C)C(=O)NC(C)C(c1cccs1)N1CCN(c2ccccc2)CC1 (stereo not given)	?	-18%	?	-6%
CC1(C)Cc2ccccc2C(c2cc3ccccc3oc2=O)=N1	8.3µM*	-2%	?	-11%
Cc1ccsc1C(=O)N1CCCC(C(=O)c2cc(F)ccc2F)C1 (stereo not given)	?	0%	?	0%
COc1cc(-c2cc(C(=O)Nc3ccc(S(N)(=O)=O)cc3)c3ccccc3n2)cc(OC)c1OC	?	-3%	?	?
O=S(=O)(c1cc(F)ccc1F)N1CCN(c2ncnc3ccccc23)CC1	/	-1%	/	3.2µM*
CCN(CC)S(=O)(=O)c1ccc(O)c(NC(=O)c2cc(-c3cc(OC)c(OC)c(OC)c3)nc3ccccc23)c1	?	?	1.2µM*	?
CCCN(CCC)S(=O)(=O)c1ccc(Cl)c([N+](=O)[O-])c1	-19%	-23%	1%	?
CNCCCCOc1ccccc1-c1ccccc1	-15%	?	16%	13µM*
CCOc1ccccc1NC(=O)COn1nnc2ccccc21	31%	4%	/	13µM*
Cc1ccc(NC(=O)Cn2nc(C(=O)O)c3ccccc3c2=O)cc1S(=O)(=O)N1CCCCCC1	/	-8%	/	16%
Cn1cnc2c(=O)sc3ccccc3c21	/	-2%	/	-9%
OC(c1cccc(Cl)c1)(c1cccc(Cl)c1)C1CN2CCC1CC2 (stereo not given)	?	-16%	-24%	16µM*
CCC(=O)Oc1ccc(NC(=O)c2ccc(S(=O)(=O)N3CCCC3)cc2)cc1	/	4%	/	/
O=C1CCCN1CCCN1CC(C(=O)N(CCO)Cc2ccccc2)CCC1=O (stereo not given)	4%	11%	?	3%
CC(C)Cc1nnc(NC(=O)C2CCCN(C(=O)c3ccc(Cl)cc3)C2)s1 (stereo not given)	/	-10%	/	/
COc1ccc(S(=O)(=O)Cc2ccc(C(=O)NC3CCCCCC3)o2)cc1	8%	6%	7.4µM*	?
Cn1nc(C(C)(C)C)cc1C(=O)N1CCCCC1c1cc(C(=O)Nc2ccccc2)no1 (stereo not given)	/	13%	/	/
COc1ccc(OC)c(NC(=O)COc2coc(CN3CCc4ccccc43)cc2=O)c1	10µM*	-29%	?	?
Cn1nccc1NC(=O)Nc1cccc(Cl)c1Cl	35%	-1%	32%	-15%
Cc1ccc(N=Nc2ccc3ccccc3c2O)cc1	94%	2.8µM*	122%	-1%
Cc1cc(C(=O)Nc2ccc(Br)cc2)c2ccccc2n1	45%	9%	20%	-26%
O=C(Nc1ccncc1)c1ccc(Br)cc1	?	1%	-10%	-24%
CN(C)C(CNC(=O)c1cccc(C(F)(F)F)c1)c1ccco1 (stereo not given)	-1%	5%	49%	-8%
SMILES	Pf growth 48h	AMA1-RON2 inh	Pf growth 96h	HCV inh
CC(C)OCCCN1CC(=O)N2C(c3ccccc3)c3[nH]c4ccccc4c3C[C@H]2C1=O (stereo not given in full)	9.3µM*	-6%	?	23%
O=C(O)CN(c1ccccc1)S(=O)(=O)c1cc(C(F)(F)F)cc(C(F)(F)F)c1	-4%	16%	0%	12%
COc1ccc(-c2nc(C#N)c(NCCCn3ccnc3)o2)cc1OC	?	-8%	/	?
COC(=O)C(CCSC)NC(=O)c1cc2c(n(-c3ccccc3)c1=O)CC(C)(C)CC2=O (stereo not given)	-20%	0%	3.7µM*	15%
COC(=O)C1=C(COc2ccccc2)NC(=O)NC1c1ccc(Cl)cc1 (stereo not given)	/	1%	/	-9%
CCn1c(=O)c(CCC(=O)NCCN2CCOCC2)c(C)c2c(C)nn(-c3cccc(C)c3)c21	?	9%	?	-24%
COc1ccc(-n2c(SCC(=O)N3CCOCC3)nc(O)cc2=O)cc1	13%	21%	5.9µM*	24%
Cc1ccc(C)c(N2CCN(C(=O)CN(C)S(=O)(=O)c3ccc4c(c3)CCC(=O)N4)CC2)c1	/	-4%	2.3µM*	-9%
O=C(O)CNc1nc(-c2ccccc2)nc2ccccc12	7%	-13%	10%	5%
CC(NCC1(N2CCOCC2)CCCCC1)C(=O)Nc1ccc(Cl)cc1Cl (stereo not given)	?	-5%	9.3µM*	-12%
CC1NC(=O)COC1c1ccccc1 (stereo not given)	/	1%	/	/
CCOc1ccc(NS(=O)(=O)c2ccc(C)c(C(=O)NCCCn3ccnc3)c2)cc1	?	7%	-25%	-5%
Cc1[nH]c2ccccc2c1CCN(Cc1cccnc1)C(=S)NC(C)(C)C	11%[0.00184 µM]	-3%	13µM*	-13%
O=C(Nc1ccc(N2CCCCC2)c(Cl)c1)c1ncn[nH]1	0.47µM*	14%	-5%[5.75 µM]	-21%
c1ccc2sc(NC3=NCN(CC4CCCO4)CN3)nc2c1 (stereo not given)	84%	-2%	?	-5%
COc1cccc(CN(C)C(=O)c2ccc3c(=O)n4c(nc3c2)CCC4)c1OC	-5%	-1%	-4%	3%
Nc1nc(C2CCCN2S(=O)(=O)c2ccc(Cl)cc2)cs1 (stereo not given)	4%	6%	?	-6%
Cc1cccc(C)c1NC(=O)C(c1ccc(-c2ccccc2)cc1)n1c(=O)c(-c2cc3ccccc3[nH]2)nc2ccccc21 (stereo not given)	/	20%	/	/
Cc1nn(-c2ccccc2)c2sc(C(=O)NC3CCCCC3)cc12	?	-7%	5%	2.5µM*
COC(=O)C1(Cc2cc(-c3cccnc3)no2)CCN(C(=O)OC(C)(C)C)CC1	?	-3%	10µM*	-8%
O=C(Cn1cncn1)NCc1cc(F)ccc1F	27%	0%	?	2%
O=C(Nc1cccc(F)c1)N1CCCC(CNS(=O)(=O)Cc2ccccc2)C1 (stereo not given)	9%	10%	5.2µM*	10%
C=CCOc1cccc(/C=C2\C(=O)N(Cc3ccc(C)cc3)C(C)=C2C(=O)OC)c1	15µM*	?	6.6µM*	-23%
CCOc1cc(N2CCOCC2)c(OCC)cc1NC(=O)c1cc(S(=O)(=O)N2CCOCC2)ccc1Cl	?	16%	?	?
CCCCN(C(=O)CSc1n[nH]c(-c2ccc(C)cc2)n1)c1c(N)n(CCCC)c(=O)[nH]c1=O	?	14%	?	-17%
Cc1ccc(C)c(S(=O)(=O)NCc2ccc(C(=O)NCc3ccco3)cc2)c1	?	-10%	9.3µM*	-13%
